Data as given in PubChem BioAssay AID1159580 (chemical genetic matrix, 2015).
Hit rate of the full screen: of about 5,500 compounds, about 2,000 (36%) were called active. Another 18% or so got no clear call; they are omitted. No stated cut-off is given here; in the data, active means normalized growth mostly below about 0.91 (no sharp cut-off); inconclusive means no clear call, values can overlap the other calls; inactive means mostly above about 0.92. This is one part of the list.

Test: chemical genetic growth profiling, strain panel (AID 1159580);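 further: tested at 20 µM; growth read once vehicle control cultures reached saturation at 30 °C; 1 = growth at the plate median or of vehicle wells; lower values mean less growth of the strain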
Conditions: growth OD

Measured: normalized growth

CC(=O)O[C@@H]1CC2C(C)(C)[C@H](O)C=C[C@]2(C)C2CC[C@]3(C)C(=CC(=O)O[C@H]3c3ccoc3)[C@@]21C (stereo partly specified)
inactive: S. cerevisiae deletion strains, locus YAL021C, strain ccr4, hits give low values 0.971 | S. cerevisiae deletion strains, locus YAL026C, strain drs2, hits give low values 0.983 | S. cerevisiae deletion strains, locus YAL030W, strain snc1, hits give low values 0.974 | S. cerevisiae deletion strains, locus YBL061C, strain skt5, hits give low values 0.987 | S. cerevisiae deletion strains, locus YBR009C, strain hhf1, hits give low values 0.984 | S. cerevisiae deletion strains, locus YBR021W, strain FUR4, hits give low values 0.987 | S. cerevisiae deletion strains, locus YBR023C, strain chs3, hits give low values 0.993 | S. cerevisiae deletion strains, locus YBR171W, strain sec66, hits give low values 0.988 | S. cerevisiae deletion strains, locus YBR229C, strain ROT2, hits give low values 0.996 | S. cerevisiae deletion strains, locus YBR231C, strain swc5, hits give low values 0.99 | S. cerevisiae deletion strains, locus YBR279W, strain paf1, hits give low values 0.99 | S. cerevisiae deletion strains, locus YCL011C, strain gbp2, hits give low values 0.996 | S. cerevisiae deletion strains, locus YCL016C, strain dcc1, hits give low values 0.995 | S. cerevisiae deletion strains, locus YCL029C, strain bik1, hits give low values 1.01 | S. cerevisiae deletion strains, locus YCL061C, strain MRC1, hits give low values 1 | S. cerevisiae deletion strains, locus YCL069W, strain vba3, hits give low values 0.994 | S. cerevisiae deletion strains, locus YCR088W, strain abp1, hits give low values 0.983 | S. cerevisiae deletion strains, locus YDL005C, strain med2, hits give low values 0.967 | S. cerevisiae deletion strains, locus YDL035C, strain GPR1, hits give low values 1.03 | S. cerevisiae deletion strains, locus YDL040C, strain nat1, hits give low values 0.983 | S. cerevisiae deletion strains, locus YDL074C, strain BRE1, hits give low values 0.999 | S. cerevisiae deletion strains, locus YDL101C, strain DUN1, hits give low values 1.01 | S. cerevisiae deletion strains, locus YDL185W, strain tfp1, hits give low values 1.01 | S. cerevisiae deletion strains, locus YDL192W, strain arf1, hits give low values 1.01 | S. cerevisiae deletion strains, locus YDR001C, strain nth1, hits give low values 0.976 | S. cerevisiae deletion strains, locus YDR069C, strain doa4, hits give low values 0.978 | S. cerevisiae deletion strains, locus YDR101C, strain arx1, hits give low values 1.02 | S. cerevisiae deletion strains, locus YDR137W, strain rgp1, hits give low values 0.956 | S. cerevisiae deletion strains, locus YDR159W, strain sac3, hits give low values 0.962 | S. cerevisiae deletion strains, locus YDR162C, strain NBP2, hits give low values 1.02 | S. cerevisiae deletion strains, locus YDR195W, strain ref2 0.969 | S. cerevisiae deletion strains, locus YDR297W, strain sur2, hits give low values 0.973 | S. cerevisiae deletion strains, locus YDR318W, strain mcm21, hits give low values 1 | S. cerevisiae deletion strains, locus YDR334W, strain swr1, hits give low values 0.972 | S. cerevisiae deletion strains, locus YDR335W, strain msn5, hits give low values 0.975 | S. cerevisiae deletion strains, locus YDR388W, hits give low values 1 | S. cerevisiae deletion strains, locus YDR392W, strain spt3, hits give low values 0.989 | S. cerevisiae deletion strains, locus YDR502C, strain sam2, hits give low values 1.01 | S. cerevisiae deletion strains, locus YEL003W, strain gim4, hits give low values 0.985 | S. cerevisiae deletion strains, locus YEL037C, strain rad23, hits give low values 0.984 | S. cerevisiae deletion strains, locus YEL061C, strain CIN8 (second series), hits give low values 0.988 | S. cerevisiae deletion strains, locus YEL061C, strain CIN8, hits give low values 1 | S. cerevisiae deletion strains, locus YER015W, strain faa2, hits give low values 0.991 | S. cerevisiae deletion strains, locus YER016W, strain bim1, hits give low values 0.993 | S. cerevisiae deletion strains, locus YER110C, hits give low values 0.996 | S. cerevisiae deletion strains, locus YER111C, strain swi4, hits give low values 0.975 | S. cerevisiae deletion strains, locus YER155C, strain BEM2 (second series), hits give low values 0.985 | S. cerevisiae deletion strains, locus YER155C, strain BEM2, hits give low values 0.997 | S. cerevisiae deletion strains, locus YER167W, strain BCK2, hits give low values 1.01 | S. cerevisiae deletion strains, locus YFR010W, strain ubp6, hits give low values 0.97 | S. cerevisiae deletion strains, locus YGL078C, strain dbp3, hits give low values 1 | S. cerevisiae deletion strains, locus YGL086W, strain mad1, hits give low values 0.993 | S. cerevisiae deletion strains, locus YGL167C, strain pmr1, hits give low values 0.987 | S. cerevisiae deletion strains, locus YGL173C, strain kem1, hits give low values 0.977 | S. cerevisiae deletion strains, locus YGL227W, strain vid30, hits give low values 0.989 | S. cerevisiae deletion strains, locus YGL240W, strain doc1, hits give low values 0.993 | S. cerevisiae deletion strains, locus YGL248W, strain PDE1, hits give low values 1.01 | S. cerevisiae deletion strains, locus YGL253W, strain hxk2, hits give low values 0.985 | S. cerevisiae deletion strains, locus YGR135W, strain pre9, hits give low values 1 | S. cerevisiae deletion strains, locus YGR229C, strain SMI1, hits give low values 1.04 | S. cerevisiae deletion strains, locus YGR252W, strain gcn5, hits give low values 0.97 | S. cerevisiae deletion strains, locus YHR013C, strain ard1, hits give low values 0.98 | S. cerevisiae deletion strains, locus YHR027C, strain rpn1, hits give low values 0.994 | S. cerevisiae deletion strains, locus YHR030C, strain SLT2, hits give low values 1.01 | S. cerevisiae deletion strains, locus YHR079C, strain IRE1 (second series), hits give low values 1 | S. cerevisiae deletion strains, locus YHR094C, strain hxt1, hits give low values 1 | S. cerevisiae deletion strains, locus YHR129C, strain ARP1, hits give low values 1.01 | S. cerevisiae deletion strains, locus YHR142W, strain chs7, hits give low values 0.993 | S. cerevisiae deletion strains, locus YHR200W, strain rpn10, hits give low values 1 | S. cerevisiae deletion strains, locus YIL066C, strain RNR3, hits give low values 1 | S. cerevisiae deletion strains, locus YIL073C, strain SPO22, hits give low values 1.01 | S. cerevisiae deletion strains, locus YIL125W, strain kgd1, hits give low values 0.99 | S. cerevisiae deletion strains, locus YIR030C, strain dcg1, hits give low values 0.997 | S. cerevisiae deletion strains, locus YJL092W, strain hpr5, hits give low values 0.984 | S. cerevisiae deletion strains, locus YJL095W, strain BCK1 (second series), hits give low values 0.981 | S. cerevisiae deletion strains, locus YJL095W, strain BCK1, hits give low values 1.02 | S. cerevisiae deletion strains, locus YJL115W, strain asf1, hits give low values 0.964 | S. cerevisiae deletion strains, locus YJL129C, strain trk1, hits give low values 0.988 | S. cerevisiae deletion strains, locus YJL134W, strain LCB3, hits give low values 1.01 | S. cerevisiae deletion strains, locus YJL154C, strain vps35, hits give low values 0.981 | S. cerevisiae deletion strains, locus YJL164C, strain tpk1, hits give low values 0.991 | S. cerevisiae deletion strains, locus YJL166W, strain qcr8, hits give low values 0.993 | S. cerevisiae deletion strains, locus YJL168C, strain set2, hits give low values 0.99 | S. cerevisiae deletion strains, locus YJL187C, strain SWE1 (second series), hits give low values 1.01 | S. cerevisiae deletion strains, locus YJL187C, strain SWE1, hits give low values 0.986 | S. cerevisiae deletion strains, locus YKL009W, strain mrt4, hits give low values 0.993 | S. cerevisiae deletion strains, locus YKL068W, hits give low values 1.01 | S. cerevisiae deletion strains, locus YKL085W, strain MDH1 (second series), hits give low values 0.997 | S. cerevisiae deletion strains, locus YKL085W, strain MDH1, hits give low values 0.997 | S. cerevisiae deletion strains, locus YKL160W, strain elf1, hits give low values 0.992 | S. cerevisiae deletion strains, locus YKL190W, strain CNB1, hits give low values 1.01 | S. cerevisiae deletion strains, locus YKR001C, strain vps1, hits give low values 1 | S. cerevisiae deletion strains, locus YKR026C, strain gcn3, hits give low values 0.99 | S. cerevisiae deletion strains, locus YKR091W, strain srl3, hits give low values 0.99 | S. cerevisiae deletion strains, locus YLL001W, strain dnm1, hits give low values 0.983 | S. cerevisiae deletion strains, locus YLL026W, hits give low values 0.987 | S. cerevisiae deletion strains, locus YLL041C, strain sdh2, hits give low values 0.985 | S. cerevisiae deletion strains, locus YLR027C, strain aat2, hits give low values 0.979 | S. cerevisiae deletion strains, locus YLR039C, strain RIC1, hits give low values 1.07 | S. cerevisiae deletion strains, locus YLR058C, strain SHM2, hits give low values 1 | S. cerevisiae deletion strains, locus YLR102C, strain apc9, hits give low values 0.998 | S. cerevisiae deletion strains, locus YLR221C, strain rsa3, hits give low values 0.993 | S. cerevisiae deletion strains, locus YLR258W, strain gsy2, hits give low values 0.998 | S. cerevisiae deletion strains, locus YLR262C, strain YPT6 (second series), hits give low values 0.978 | S. cerevisiae deletion strains, locus YLR268W, strain sec22, hits give low values 0.997 | S. cerevisiae deletion strains, locus YLR320W, strain mms22, hits give low values 0.991 | S. cerevisiae deletion strains, locus YLR342W, strain FKS1 (second series), hits give low values 1.01 | S. cerevisiae deletion strains, locus YLR342W, strain FKS1, hits give low values 0.991 | S. cerevisiae deletion strains, locus YLR357W, strain rsc2, hits give low values 0.947 | S. cerevisiae deletion strains, locus YLR370C, strain arc18, hits give low values 0.992 | S. cerevisiae deletion strains, locus YLR371W, strain rom2, hits give low values 1 | S. cerevisiae deletion strains, locus YLR384C, strain iki3, hits give low values 1 | S. cerevisiae deletion strains, locus YLR418C, strain cdc73, hits give low values 0.98 | S. cerevisiae deletion strains, locus YML016C, strain PPZ1, hits give low values 1 | S. cerevisiae deletion strains, locus YML032C, strain rad52, hits give low values 0.991 | S. cerevisiae deletion strains, locus YML120C, strain ndi1, hits give low values 0.994 | S. cerevisiae deletion strains, locus YML124C, strain tub3, hits give low values 1 | S. cerevisiae deletion strains, locus YMR058W, strain fet3, hits give low values 0.974 | S. cerevisiae deletion strains, locus YMR078C, strain ctf18, hits give low values 0.992 | S. cerevisiae deletion strains, locus YMR125W, strain sto1, hits give low values 0.978 | S. cerevisiae deletion strains, locus YMR129W, hits give low values 0.999 | S. cerevisiae deletion strains, locus YMR205C, strain PFK2, hits give low values 0.98 | S. cerevisiae deletion strains, locus YMR223W, strain ubp8, hits give low values 1 | S. cerevisiae deletion strains, locus YMR231W, strain pep5, hits give low values 0.967 | S. cerevisiae deletion strains, locus YMR307W, strain GAS1, hits give low values 0.99 | S. cerevisiae deletion strains, locus YNL067W, strain RPL9B, hits give low values 1.02 | S. cerevisiae deletion strains, locus YNL071W, strain lat1, hits give low values 0.991 | S. cerevisiae deletion strains, locus YNL128W, strain TEP1, hits give low values 1.02 | S. cerevisiae deletion strains, locus YNL209W, strain ssb2, hits give low values 0.998 | S. cerevisiae deletion strains, locus YNL233W, strain BNI4, hits give low values 1.02 | S. cerevisiae deletion strains, locus YNL248C, strain rpa49, hits give low values 0.966 | S. cerevisiae deletion strains, locus YNL250W, strain rad50, hits give low values 0.996 | S. cerevisiae deletion strains, locus YNL271C, strain bni1, hits give low values 1 | S. cerevisiae deletion strains, locus YNL298W, strain CLA4, hits give low values 1.01 | S. cerevisiae deletion strains, locus YNL307C, strain MCK1, hits give low values 0.995 | S. cerevisiae deletion strains, locus YNL322C, strain KRE1 (second series), hits give low values 1 | S. cerevisiae deletion strains, locus YNL322C, strain KRE1, hits give low values 1.01 | S. cerevisiae deletion strains, locus YNR049C, strain mso1, hits give low values 0.987 | S. cerevisiae deletion strains, locus YNR052C, strain pop2, hits give low values 0.995 | S. cerevisiae deletion strains, locus YOL012C, strain htz1 1.25 | S. cerevisiae deletion strains, locus YOL147C, strain pex11, hits give low values 0.996 | S. cerevisiae deletion strains, locus YOR001W, strain rrp6, hits give low values 0.984 | S. cerevisiae deletion strains, locus YOR061W, strain CKA2, hits give low values 0.997 | S. cerevisiae deletion strains, locus YOR069W, strain VPS5, hits give low values 1 | S. cerevisiae deletion strains, locus YOR070C, strain gyp1, hits give low values 1.01 | S. cerevisiae deletion strains, locus YOR080W, strain dia2, hits give low values 0.995 | S. cerevisiae deletion strains, locus YOR083W, strain WHI5, hits give low values 0.994 | S. cerevisiae deletion strains, locus YOR106W, strain vam3, hits give low values 0.99 | S. cerevisiae deletion strains, locus YOR136W, strain idh2, hits give low values 1 | S. cerevisiae deletion strains, locus YOR144C, strain elg1, hits give low values 0.999 | S. cerevisiae deletion strains, locus YOR184W, strain ser1, hits give low values 1.01 | S. cerevisiae deletion strains, locus YOR265W, strain rbl2, hits give low values 0.979 | S. cerevisiae deletion strains, locus YOR270C, strain vph1, hits give low values 0.914 | S. cerevisiae deletion strains, locus YOR290C, strain snf2, hits give low values 1 | S. cerevisiae deletion strains, locus YOR316C, strain cot1, hits give low values 0.999 | S. cerevisiae deletion strains, locus YPL051W, strain arl3, hits give low values 0.995 | S. cerevisiae deletion strains, locus YPL078C, strain atp4, hits give low values 0.989 | S. cerevisiae deletion strains, locus YPL106C, strain sse1, hits give low values 0.998 | S. cerevisiae deletion strains, locus YPL240C, strain hsp82, hits give low values 0.995 | S. cerevisiae deletion strains, locus YPL241C, strain CIN2, hits give low values 1.01 | S. cerevisiae deletion strains, locus YPR119W, strain clb2, hits give low values 0.994 | S. cerevisiae deletion strains, locus YPR141C, strain kar3, hits give low values 0.993 | S. cerevisiae deletion strains, locus YPR163C, strain tif3, hits give low values 0.994 | S. cerevisiae deletion strains, locus YPR167C, strain met16, hits give low values 0.996 | S. cerevisiae deletion strains, strain wtn01, hits give low values 1 | S. cerevisiae strains, strain wild type, hits give low values 1.02
